Data: PubChem BioAssay AID602449 (Sanford-Burnham Center for Chemical Genomics, 2012)
Screen size: about 360,000 compounds; about 5,000 (1.4%) were called active. The full list was thinned out, with actives kept by preference. Values without a mark were called inactive.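 Rule for the calls: active = inhibition of 50% or more, scaled per plate between neutral and stimulator controls; inactive = the rest.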

assay: mitochondrial permeability transition pore inhibitors, primary screen, biochemical, isolated mouse mitochondria, absorbance (AID 602449); conditions: Ca2+ swelling absorbance, 30 min, at 10 µM, active compounds read high;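 note: 0% = DMSO wells given calcium and 100% = 1 mM EGTA wells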

Row | SMILES | inhibition
1 | C/C(=N\Nc1ccc(S(N)(=O)=O)cc1[N+](=O)[O-])c1cccs1 | 2.3%
2 | CC(=O)c1c(C)[nH]c(C(=O)CN2C(=O)NC(C)(C)C2=O)c1C | -0.1%
3 | O=C(c1ccncc1)N1CCN(S(=O)(=O)c2cc(C(F)(F)F)cc(C(F)(F)F)c2)CC1 | 106% (active)
4 | O=C(COC(=O)C1CC2C=CC1C2)Nc1ccccc1 (configuration not stated) | -0.1%
5 | Cc1nn(-c2ccccc2)c2sc(C(=O)N(Cc3ccco3)C(C)C(=O)NC(C)(C)C)cc12 (configuration not stated) | -3.6%
6 | COc1cc(CC(=O)Nc2nc(-c3ccc(F)c(F)c3)cs2)cc(OC)c1OC | 105% (active)
7 | O=[N+]([O-])c1cccc(C=NN=Cc2ccccc2O)c1 | 2.1%
8 | Cc1cc(C(=O)CSc2nc(N)cc(=O)[nH]2)c(C)n1Cc1ccco1 | 64.3% (active)
9 | COc1ccc(NC(=O)CN(C)C(=O)c2cc(C3CC3)nn2-c2ccccc2)cc1 | -0.5%
10 | O=C1c2ccccc2S(=O)(=O)N1Cc1c(F)cccc1Cl | -0.3%
11 | CSc1nccc(NC(=O)c2ccc(C(C)(C)C)cc2)n1 | 95.6% (active)
12 | CC(Nc1ccc([N+](=O)[O-])cc1[N+](=O)[O-])c1ccccc1 (configuration not stated) | 1%
13 | Cn1nc(C(F)(F)F)c(C(=O)Nc2cccc(C(F)(F)F)c2)c1SCc1ccc(Cl)cc1 | 71.2% (active)
14 | CC1(C)OC(=O)C2=C(C[C@@H](C3CC3)O[C@H]2CCc2cccc(Cl)c2)O1 | 1%
15 | Cc1c(NC(=O)CCCOc2ccccc2)cccc1[N+](=O)[O-] | 0.1%
16 | COC(=O)[C@]1(S(=O)(=O)c2ccccc2)C[C@@H]2ON=C(c3ccc(OC)cc3)[C@@H]2C1 | 1%
17 | O=C1CC(c2c(F)cccc2Cl)C(n2cncn2)C(O)=C1C1NCCc2ccccc21 (configuration not stated) | 5.6%
18 | NC1=NC(=O)C(Cc2cccc(Cl)c2Cl)S1 (configuration not stated) | 1.7%
19 | COc1ccccc1C(=O)Nc1ccc(Nc2ccccc2)cc1 | 0.9%
20 | CC(C)CC(=O)N/C(N)=N/c1nc2ccccc2s1 | 81.8% (active)
21 | Cc1ccc(C)c(NC(=O)C2CC(=O)N(C(C)C)C2)c1 (configuration not stated) | -0.7%
22 | Cc1cccc(NC(=S)Nc2ccc(Br)cc2)c1 | 96.8% (active)
23 | O=C(COc1ccc(Cl)cc1)NCCS(=O)(=O)N1CCN(c2ccc(F)cc2)CC1 | 1.5%

Row | SMILES | inhibition
24 | CC(C)c1ccccc1OCC(O)CN(CC(O)COc1cccc2ccccc12)C(C)C (configuration not stated) | 61.5% (active)
25 | COc1cc2c(C(=O)N3CCN(C)CC3)c(CSc3ccccc3)n(C)c2cc1Br | -3.4%
26 | Cc1ccc(Nc2c3c(nc4ccccc24)CCC3)cc1 | 79.8% (active)
27 | CC(C)(CNC(=O)Cc1ccc(Cl)cc1Cl)N1CCOCC1 | 1.9%
28 | COc1cccc(C(=O)CC(=O)C(=O)Nc2ccc([N+](=O)[O-])cc2C)c1 | -17.7%
29 | CCCCN1C(=O)C(CC(=O)NCc2cccs2)CC(C(=O)N2CCCCCC2)=C1C (configuration not stated) | -0.8%
30 | CN(c1cccc(NC(=O)Nc2ccc(Cl)cc2)c1)S(C)(=O)=O | 92.2% (active)
31 | O=S(=O)(NCC1OCCc2ccccc21)c1ccccc1 (configuration not stated) | 4.3%
32 | O=c1c2ccccc2nc2n1C(CSc1ccc(Cl)cc1)CN2 (configuration not stated) | -1.7%
33 | COC(=O)Cc1ccc(OCC(=O)Nc2ccc(OC(F)(F)F)cc2)cc1 | 0.1%
34 | CCOc1ccc(OCC)c(NC(=O)CN(C)S(=O)(=O)c2cccc3nsnc23)c1 | -0.3%
35 | O=C1c2ccccc2C(=O)C1C(=O)C1CC1 | -0.9%
36 | COc1cccc(CNc2nc(NCc3cccs3)nc3ccsc23)c1 | 77.8% (active)
37 | COC(=O)[C@@]1(Cc2ccc(F)cc2)[C@H]2c3cc(C(=O)N(C)C)n(CCc4c[nH]c5ccc(OC)cc45)c3C[C@H]2CN1C(=O)c1ccccc1 | -3.6%
38 | Cc1ccc(C(=O)N2CCN(C3CCCCC3)CC2)s1 | -0.6%
39 | O=C(CN1CCOCC1)N1CCCc2c1c(=O)oc1ccc(OCc3ccccc3)cc21 | 5.1%
40 | COc1ccc(NC(=O)CN(C)C(=O)c2ccc(NC3CC3)c([N+](=O)[O-])c2)cc1 | 0.5%
41 | CN(C)S(=O)(=O)c1cccc(NC(=O)Cc2ccsc2)c1 | 0.2%
42 | COc1ccc(NS(=O)(=O)c2cc(NC(=O)C3CCCCC3)ccc2N2CCOCC2)cc1 | -0.4%
43 | Clc1ccc(-c2cc(C3CCNCC3)[nH]n2)c(Cl)c1 | 76.8% (active)
44 | CC(C)c1ccc(C=NNc2ccc([N+](=O)[O-])cn2)cc1 | 7%
45 | O=C(Cn1cnc2ccccc2c1=O)NCC1COc2ccccc2O1 (configuration not stated) | -0.6%
46 | O=S(=O)(Nc1ccc(Oc2ncccn2)c(Cl)c1)c1ccc(F)cc1 | -1.6%

Row | SMILES | inhibition
47 | COc1cc(N2CCCC2)c(OC)cc1/C=C(/C#N)c1cccc(Br)c1 | 1.4%
48 | CCc1nc2c(OCCOc3ccc(F)cc3)cccn2c1N(C)C(=O)c1ccccc1F | 0.6%
49 | O=C(Nc1nnc(SCc2ccc(Cl)cc2Cl)s1)C1COc2ccccc2O1 (configuration not stated) | 70% (active)
50 | COc1ccc(CN2CCOC2=O)cc1OC | 0.9%
51 | COc1ccc(N2CCN(C(=O)CCc3nc(-c4ccc(C)cc4)no3)CC2)cc1 | -0.2%
52 | Cc1nc(CNS(=O)(=O)c2ccc(Oc3ccccc3)cc2)cs1 | 88.7% (active)
53 | CC(C)(C)NC(=O)NC(=O)COC(=O)Cc1c(F)cccc1Cl | 2%
54 | CCOC(=O)Nc1ccc2c(c1)N(C(=O)CCCl)c1ccccc1[S@]2=O | -1.2%
55 | O=C(CSc1ccc(-c2ccco2)nn1)NCc1ccc2c(c1)OCO2 | -0.3%
56 | N#Cc1cccc(Nc2c3c(nc4ccccc24)CCCC3)c1 | 6.5%
57 | CC1C/C(=N/NC(=O)c2cccs2)CC(C)(C)C1 (configuration not stated) | -1%
58 | Nc1nc(SCC(=O)Nc2ccc(Cl)cc2C(F)(F)F)n[nH]1 | 0.2%
59 | CCOC(=O)c1ccc(NC(=O)CCn2c(=O)oc3ccccc32)cc1 | 0.1%
60 | Cc1cc(C)cc(OCC(=O)NCc2cc(C)nc3ccccc23)c1 | 4.6%
61 | Cc1ccccc1CNC(=O)CCC(=O)N1Cc2ccccc2Oc2ncccc21 | -0.6%
62 | Cc1cccc(NC(=S)NCCc2ccc(F)cc2)c1C | 0.7%
63 | Cc1ccccc1N1CC(C(=O)Nc2ccc(S(=O)(=O)N3CCCC3)cc2)CC1=O (configuration not stated) | -2.9%
64 | O=C(COC(=O)c1ccc(NS(=O)(=O)c2cccs2)cc1O)Nc1ccc(F)cc1 | 4.7%
65 | COC(=O)c1ccccc1NC(=O)CN(Cc1ccc(Cl)cc1)S(C)(=O)=O | 0.4%
66 | N/C(=N\OC(=O)CCCC(=O)O)c1ncc(C(F)(F)F)cc1Cl | -0.2%
67 | COc1cc(C(=O)NCC(=O)N2CC=C(c3ccccc3)CC2)cc(OC)c1OC | 0%
68 | CCOc1ccc(OCC(=O)Nc2c3c(nn2C(C)(C)C)CS(=O)(=O)C3)cc1 | 1.2%
69 | Cc1cc(C(=O)OCC(=O)NCc2ccco2)c(C)n1-c1ccccc1 | -0.8%

Row | SMILES | inhibition
70 | O=C(c1ccncc1)N1CCN(S(=O)(=O)c2cccc([N+](=O)[O-])c2)CC1 | -0.5%
71 | NS(=O)(=O)c1ccc2nc(NC(=O)C3=COCCO3)sc2c1 | -0.6%
72 | O=C(O)/C=C/c1ccc(S(=O)(=O)N2CCCCCC2)cc1 | -1.1%
73 | Cc1ccc(NC(=O)c2sccc2C)cc1[N+](=O)[O-] | -8.8%
74 | COc1ccc(N2CC(C(=O)NCCN3C(=O)S/C(=C\c4cccnc4)C3=O)CC2=O)c(OC)c1 (configuration not stated) | -0.2%
75 | Cc1cc(C)cc(NC(=O)COC(=O)c2cc(C)oc2C)c1 | 0.5%
76 | COc1ccc(Cc2nnc(SCC(=O)Nc3ccc(C)c(C)c3)o2)cc1OC | 0%
77 | NC(=O)Cn1c(=O)oc2ccccc21 | -0.1%
78 | COc1ccc(C(=O)NC2CC(C)(C)Cc3c2cnn3-c2ccccc2C)o1 (configuration not stated) | -1.2%
79 | CC(=N\NC(=O)c1cc(Br)ccc1O)/C(=N/O)C(=O)Nc1ccccc1 | 76.8% (active)
80 | Cc1cc(C)c2c(=O)[nH]c(SCC(=O)Nc3ccc(Br)cc3)nc2n1 | 4.4%
81 | Fc1ccc2nc(Nc3nc4c(s3)CCCC4)sc2c1 | 5.3%
82 | CCCCCC(O)c1cccc(OCc2ccc3ccccc3n2)c1 (configuration not stated) | 50.9% (active)
83 | Cc1cc(C)c(C)c(S(=O)(=O)Nc2cccnc2)c1C | 1.4%
84 | O=C(CCN1C(=O)C2CCCCC2C1=O)Nc1ccc(OC(F)F)cc1 (configuration not stated) | -2%
85 | CCOC(=O)N1CCN(C(=O)c2ccc3c(c2)N(Cc2ccc(C)cc2)CCS3)CC1 | 89% (active)
86 | CN(C(=O)Nc1ccc(Cl)cc1)n1cnc2ccccc2c1=O | 55.1% (active)
87 | CC(=O)Nc1ccc(NS(=O)(=O)c2ccc3c(c2)NC(=O)CC(=O)N3)cc1 | -1.8%
88 | COCCN1C(=O)C(=O)/C(=C(/O)c2ccc(S(=O)(=O)N3CCCCC3)cc2)C1c1ccc(OC)c(OC)c1 (configuration not stated) | -0.3%
89 | Cc1cc(C)n2nc(C(=O)OCC(=O)N(CCC#N)c3ccc(F)cc3)nc2n1 | -0.4%
90 | CN(C)C(CNC(=O)CCCOc1ccccc1)c1ccco1 (configuration not stated) | 1%
91 | CCn1c(CNC(=O)c2cc(OC)c(OC)c(OC)c2)cc2cc(C)ccc21 | 68.8% (active)
92 | CCCC1OC23CCCCC2C(C#N)(C#N)C1(C#N)C(=N)O3 (configuration not stated) | 0.5%
